# Inconclusive results are not listed. The source made the active and inactive calls. Rule for the calls: active = hit-call score of the fitted dose curve at least 0.9, where 1 is the maximum; inconclusive = response in the unintended direction; inactive = score below 0.9.
# Assay: ACEA_ER_AUC_viability: ACEA Biosciences xCELLigence Real-Time Cell Analysis on Estrogen Receptor Agonism for Viability (AID 2283782);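 note: continuous compound exposure with impedance area under curve over 80 h; hit means loss of impedance signal meaning reduced cell growth or viability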
# Method in brief: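 T-47D human breast cells in phenol red-free RPMI1640 with 10% charcoal-stripped FBS were dosed with an 8-point 1:4 dilution series from 100 uM top final concentration, in duplicate. Impedance-based growth was followed for 80 h; AUC analysed versus DMSO.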
Compound,outcome,AC50
CC(=O)Nc1ccccc1O,inactive,–
CC1(C)C(=O)N(Br)C(=O)N1Cl,inactive,–
COc1cccc(OC)c1,inactive,–
CC(C#N)(CCC(=O)O)N=NC(C)(C#N)CCC(=O)O (configuration not stated),inactive,–
NCCCCCCN,inactive,–
C=CC(C)(CCC=C(C)C)OC=O (configuration not stated),inactive,–
C=CC(C)(O)CCC=C(C)CCC=C(C)C (configuration not stated),–,67.1 µM (active)
CCN(CC)c1ccc2c(-c3ccccc3C(=O)O)c3ccc(=[N+](CC)CC)cc-3oc2c1,–,29.1 µM (active)
CC1(C)[C@H]2CC[C@]1(C)[C@H](O)C2,inactive,–
CCCCCCC#CC(=O)OC,inactive,–
CCCCc1ccc(N)cc1,inactive,–
CC(C)=CCC[C@H](C)CC=O,inactive,–
CC1CCC(C(C)(C)O)CC1 (configuration not stated),inactive,–
COc1ccc(O)cc1,inactive,–
Nc1ccc(F)c([N+](=O)[O-])c1,–,26.5 µM (active)
Nc1nc2ccc([N+](=O)[O-])cc2s1,–,50 µM (active)

Compound,outcome,AC50
O=[N+]([O-])c1cc(C(F)(F)F)ccc1Cl,–,49.8 µM (active)
C=C(C)C(=O)O[C@H]1C[C@@H]2CC[C@@]1(C)C2(C)C,inactive,–
OCc1cccnc1,inactive,–
Fc1c(F)c(F)c(Br)c(F)c1F,inactive,–
CO[Si](C)(OC)c1ccccc1,inactive,–
CO[Si](CCCn1c(=O)n(CCC[Si](OC)(OC)OC)c(=O)n(CCC[Si](OC)(OC)OC)c1=O)(OC)OC,–,21.7 µM (active)
CC1CC(OC(=O)c2ccccc2O)CC(C)(C)C1 (configuration not stated),–,78.4 µM (active)
CC(=O)[O][Al][O]C(C)=O,–,9.92 µM (active)
CC(=O)OCCOC(C)=O,inactive,–
CC(=O)c1c(C)cc(C(C)(C)C)cc1C,–,77.7 µM (active)
CCCCCCCCCC=O,inactive,–
COc1ccc(NC(=O)CC(C)=O)cc1,inactive,–
CC(C)=CCC[C@](C)(O)[C@@H]1CC=C(C)CC1,–,84.5 µM (active)
CCCCCC=CCC(=O)OC,inactive,–
CC1CCC2CC1C2(C)C (configuration not stated),inactive,–
CC(C)=CCCC(C)CC=O (configuration not stated),inactive,–
